test system: MAP3K4; conditions: concentration: 1 μM, replicates: in singlicate; n = 1
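Note: KINOMEscan kinase panel screen.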

SMILES	%Inh [%]
Cc1c(Cn2c3ccccc3n3c(=O)cc(N4CCOCC4)nc23)cccc1C(F)(F)F [GSK2306394]	18
Fc1ccc(-c2nc[nH]c2-c2ccncc2)cc1 [SB-217360]	0
COc1cccc(CNC(=O)NC2CCN(c3ccnc(Nc4ccc(F)cc4)n3)C2)c1 (stereo not shown) [GSK1379723]	13
Cc1ccccc1-c1cc(-c2c[nH]nc2-c2ccccn2)ccn1 [GW680061]	14
COC(=O)C(NC(=O)NC1CCN(c2ccnc(Nc3ccc(F)cc3)n2)C1)c1ccccc1 (stereo not shown) [GSK1379712]	6
O=C1NC(=O)C(c2ccc(Cl)cc2)=C1Nc1ccc(O)cc1 [SB-340867]	28
COc1cc2ncnc(Nc3cccc(Br)c3)c2cc1OC.Cl [GI230329]	4
COC(=O)c1cccc(NC(=O)NC2CCN(c3ccnc(Nc4ccc(F)cc4)n3)C2)c1 (stereo not shown) [GSK1379725]	24
COc1ccc2cc(-c3nc(-c4ccccc4C(C)C)[nH]c3-c3ccncc3)ccc2c1 [SB-660566]	16
CC(=O)c1c(C)c2cnc(Nc3ccc(N4CCNCC4)cn3)nc2n(C2CCCC2)c1=O	14
CCc1ccc(-c2ccc3c(c2)-c2n[nH]cc2S(=O)(=O)N3C)cc1	19
CC(=O)c1c(C)c2cnc(Nc3ccn(C)n3)nc2n(C2CCCC2)c1=O	0
CC(C)c1cc(-c2ccc3c(N)n[nH]c3c2)nc(N)n1 [GSK2250882]	1
COc1ccc(Nc2nccc(N3CCC(NC(=O)C(C)c4ccc(Cl)cc4)CC3)n2)cc1 (stereo not shown) [GSK1379812]	15
Cc1ccc(NC(=O)c2ccc(Cl)cc2)cc1-c1ccc(C(=O)Nc2ccncc2)cc1 [GSK1398467]	0
Cl.Cl.Cl.N#Cc1ccc(CCNc2nccc(-c3cccc(CN4CCNCC4)c3)n2)cc1 [GSK2137462]	0
CCCCc1nn2ncccc2c1-c1ccnc(NC2CC2)n1 [GW684374]	6
COc1cccc(NC(=O)Nc2ccc(C)c(-c3ccc(C(=O)Nc4ccncc4)cc3)c2)c1 [GSK1398474]	20
Cc1ccc(-c2nc(Nc3ccncc3)c3ccccc3n2)s1 [GSK189015]	26

SMILES	%Inh [%]
CS(=O)(=O)CCNCc1nc(-c2ccc3ncnc(Nc4ccc(OCc5ccccc5)c(Cl)c4)c3c2)cs1.Cl [GW582764]	20
COC(=O)c1cccc(NC(=O)NC2CCN(c3ccnc(Nc4ccc(OC)cc4)n3)C2)c1 (stereo not shown) [GSK1379746]	12
CC[C@@H]1CO[C@H](C(=O)Nc2ccccc2)CN1c1cc(-c2ccc3c(N)n[nH]c3c2)nc(NC)n1 [GSK2376236]	0
CS(=O)(=O)Cc1ccc(Nc2nccc(-c3c(-c4cccc(NC(=O)C5CCCCC5)c4)nn4ncccc34)n2)cc1 [GSK350559]	11
CSc1ccc(-c2nc3n(c2-c2ccncc2)CCC3)cc1 [SKF-105561]	9
Cc1cnc(N)c(/C=C/c2cncc(C(=O)NCCc3ccc(Cl)cc3Cl)c2)c1.Cl [GSK190937]	0
CNC(=O)c1ccc(C)c(-n2c(C)cc(OCc3ccc(F)cc3F)c(Br)c2=O)c1	6
CCn1c(-c2c(N)noc2C)nc2cnccc21 [SB-737856]	19
O=c1cc(N2CCOCC2)nc2n(Cc3ccccc3F)ccn12 [GSK2297428]	0
Fc1ccc(-c2nc3n(c2-c2ccncc2)CCS3)cc1 [GI98581]	10
Fc1ccc(-c2nn3cccc(F)c3c2-c2ccncc2)cc1 [GW475620]	0
COc1ccc(CSc2nnc(-c3ccc4nccn4c3)o2)cc1C(F)(F)F	12
CC(C)c1ccc(O)cc1Nc1ccnc2ccc(C(F)(F)F)cc12 [GW482059]	13
Cc1ccc(NC(=O)Nc2ccccc2F)cc1-c1ccc(C(=O)Nc2ccncc2)cc1 [GSK1398477]	24
Cc1ccc(NC(=O)Nc2ccc(Cl)cc2)cc1-c1ccc(C(=O)Nc2ccncc2)cc1 [GSK1398472]	6
Cc1c(Cn2c(C)c(C)n3c(=O)cc(N4CCOCC4)nc23)cccc1C(F)(F)F [GSK2328680]	9
O=C(Nc1n[nH]c2nc(-c3cccs3)c(Br)cc12)C1CC1 [SB-735297]	19
Cc1cccc2c(-c3ccncn3)c(-c3ccc(F)cc3)nn12 [GW515532]	0

From PMC5540273 (PLoS ONE, 2017)
